# PABP1 MLLE inh – blocks PAM2 peptide binding to the PABP1 MLLE domain | P11940 | GST-MLLE / FITC-PAM2 fluorescence polarization | inhibition, % at 20 µM | 360,000 tested, 0.36% active; in the data active = inhibition above about 35%, passing the limit was not always enough;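 also: plate controls were DMSO wells with GST-MLLE for no effect and wells lacking GST-MLLE protein for full effect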
# Target sequence (P11940 whole entry, looked up, the tested form may be a part): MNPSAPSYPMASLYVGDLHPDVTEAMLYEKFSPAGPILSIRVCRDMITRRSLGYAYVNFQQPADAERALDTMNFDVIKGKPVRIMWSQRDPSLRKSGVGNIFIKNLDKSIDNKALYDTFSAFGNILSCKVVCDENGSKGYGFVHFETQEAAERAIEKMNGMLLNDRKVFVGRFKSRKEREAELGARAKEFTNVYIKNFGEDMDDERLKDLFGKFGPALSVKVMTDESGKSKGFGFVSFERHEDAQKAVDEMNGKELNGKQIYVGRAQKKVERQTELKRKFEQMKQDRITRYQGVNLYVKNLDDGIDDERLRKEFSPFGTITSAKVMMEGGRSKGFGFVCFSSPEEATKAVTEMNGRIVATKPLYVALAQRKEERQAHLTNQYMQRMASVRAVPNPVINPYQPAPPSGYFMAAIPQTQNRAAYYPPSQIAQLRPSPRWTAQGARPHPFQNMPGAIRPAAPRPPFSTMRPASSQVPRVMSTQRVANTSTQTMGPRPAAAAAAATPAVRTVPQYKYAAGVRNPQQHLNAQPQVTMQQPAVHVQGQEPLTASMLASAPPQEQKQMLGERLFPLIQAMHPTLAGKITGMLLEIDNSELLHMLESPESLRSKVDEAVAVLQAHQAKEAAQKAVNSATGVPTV
# eIF4H inh – inhibitors of RNA binding by human eIF4H | Q15056 | eIF4H fluorescence polarization binding assay | inhibition, % at 35 µM | 290,000 tested, 0.94% active;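 also: calls also rest on retests at 20 µM and on dose response follow-up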
# eIF4E-4G inh – blocks eIF4E binding to eIF4G | AID 782 | TR-FRET eIF4E-eIF4GI(517-606) binding, 2 h | 220,000 tested, 0.37% active | inhibition, % at 21.7 µM | P63073+Q04637;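 active = inhibition above about 30%, limit read from the data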;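 also: 0% = full FRET control wells and 100% = background wells lacking eIF4GI fragment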
# PERK inh – blocks human PERK kinase; AID 1416; 220,000 tested, 0.17% active; Q9NZJ5; CHO PERK-DD fusion, SEAP luminescence translation reporter; inhibition, % at 5.6 µM;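 active = inhibition above the mean inhibition of all tested compounds plus 3 SD, set separately per screening campaign, cut at about 2.9% in these data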;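 also: PERK kinase domain activated by AP20187 dimerizer at 100 nM; 0% = DMSO with dimerizer and 100% = rapamycin at 8.4 µM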
# PABP polyA inh – PABP-poly(A) binding inhibition; P11940; PABP-poly(A) RNA binding, fluorescence polarization; calls only at 35 µM; 290,000 tested, 1% active; AID 2014;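 also: calls also rest on retests at 20 µM and on dose response follow-up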
# Numbers without * were called inactive; i = inactive; ? = inconclusive; · = no result shown; + = active, no number. Sampled rows, rich in hits. Any-hit rate of the full collection: about 1.6%. Unless noted, no rule for the calls is given here.
SMILES,PABP1 MLLE inh,eIF4H inh,eIF4E-4G inh,PERK inh,PABP polyA inh
CCCn1nnc(NC(=S)NC(=O)/C=C/c2ccco2)n1,21,80*,-7,1,+
Cc1cc2cc(CNC(=O)c3cccc([N+](=O)[O-])c3)ccc2[nH]1,45*,5,-2,0,i
CCCCOC(=O)C1=C(C)N(C)C(=O)NC1c1cc2c(cc1Br)OCO2 (centres undefined),-5,·,·,·,·
CCc1ccccc1Nc1nc(N)nc(COC(=O)CCC(=O)c2ccc(F)cc2)n1,-16,·,·,·,·
COc1ccc(C(=O)/C=C/c2ccc(N3CCCCC3)c([N+](=O)[O-])c2)c(OC)c1,3,-2,-1,1,i
COCCN1C=C2C(=O)C(C)(OC(=O)CCC(=O)OC)C(=O)C(Br)=C2C=C1c1ccc(OC)cc1 (centres undefined),15,·,·,·,·
OCC1CCCN(C(=S)Nc2ccc(OC(F)F)cc2)C1 (centres undefined),-63,-1,1,1,i
Cc1ccccc1C(C(=O)NC1CCCC1)N(C(=O)CNC(=O)c1ccco1)c1cccnc1 (centres undefined),·,-1,-1,0,i
O=C(COC(=O)c1ccc(NS(=O)(=O)c2cccs2)cc1)NCc1ccco1,-6,100*,20,1,+
CCOC(=O)CSc1nc(C2CC2)nc2ccccc12,36*,-4,1,-1,i
CCOc1ccccc1NC(=O)C1CCC(=O)N1S(=O)(=O)c1ccc(C)cc1 (centres undefined),-4,-5,·,·,i
Cc1cc2cc(CNC(=O)c3cccc([N+](=O)[O-])c3)ccc2n1C,-14,46,5,0,i
O=[N+]([O-])c1ccc(S(=O)(=O)Nc2ccc3c(c2)OCCO3)cc1,41*,-2,·,·,i
CCCc1cc(=O)[nH]c2nnc(SCC(=O)NC3CCCCC3)n12,19,·,·,·,·
CCN(CC)S(=O)(=O)c1ccc(Cl)c(C(=O)OCC(=O)c2c(N)n(C)c(=O)n(C)c2=O)c1,2,-2,2,-2,i
O=C(CN1CCCc2ccccc21)NC(=O)NC1CCCCC1,-15,37,-5,0,i
CCOC(=O)c1sc2nc3c(SCCC#N)cc(C(=O)c4cc(F)ccc4O)cn3c(=O)c2c1C,-33,27,10,1,i
C/C(N)=C(/C#N)C(=O)COC(=O)c1ccc(C#N)cc1,3,0,8,0,i
NC(=O)N(CCC(=O)O)c1ccccc1,4,63*,-3,1,+
CC(C)Cc1nc2sc3c(=O)n(N)cnc3c2c2c1COC(C)(C)C2,2,-3,-6,1,i
COc1ccc(OC)c(/C=N/NC(=O)CCc2c(C)n[nH]c2C)c1,2,-3,-2,1,i
O=[N+]([O-])c1ccc(C2NS(=O)(=O)N=C3CCCCCN32)cc1 (centres undefined),13,0,2,3.6*,i
Cc1ccc(-c2ccc(CCC(=O)O)o2)cc1,9,-8,0,1,i
Cn1cc(Cl)c(-c2n[nH]c(=S)n2-c2ccccc2)n1,10,-2,2,3.3*,i
N#Cc1ccccc1S(=O)(=O)N1CCN(CC(O)COc2ccccc2F)CC1 (centres undefined),-9,4,·,·,i
SMILES,PABP1 MLLE inh,eIF4H inh,eIF4E-4G inh,PERK inh,PABP polyA inh
CCCCC1=CC2=CC(=O)C(C)(OC(=O)CC)C(=O)C2=CN1Cc1ccco1 (centres undefined),6,70*,4,·,+
NS(=O)(=O)c1ccc(CNC(=O)/C=C/c2ccco2)cc1,-3,79*,6,0,i
COc1cccc(C(=O)Nc2ccc(C)cc2)c1,-2,5,4,0,i
CCN(CC)CCCn1c2c(c(SCC(=O)N3CCc4ccccc43)nc1=O)CCC2,16,·,·,·,·
CC1C(=O)N2CCCc3cc(S(=O)(=O)NCc4ccccc4Cl)cc1c32 (centres undefined),2,·,·,·,·
OCc1ccccc1SSc1ccccc1CO,41*,·,·,·,·
COc1ccc(OC)c(C2CC(=O)N3CN(c4ccccc4)CSC3=C2C#N)c1 (centres undefined),-27,21,-3,0,i
O=c1c2ccccc2sn1-c1cc(S(=O)(=O)N2CCOCC2)ccc1N1CCOCC1,32,-3,71*,-1,i
Cc1ccc(N=C2NC(=O)/C(=C/C=C/c3ccco3)S2)cc1,-39,76*,20,1,+
CC(=O)c1ccc(S(=O)(=O)N2Cc3ccccc3CC2C(=O)O)cc1 (centres undefined),1,99*,1,-1,+
O=C1Nc2cc(Cl)cnc2N2CCCC12 (centres undefined),4,61*,-1,0,i
Cc1ccc(S(=O)(=O)NC(=S)NC2CCCCC2)cc1,47*,0,0,1,i
O=C(COc1ccccc1C(=O)NCc1ccccn1)Nc1ccc(Br)cc1,-18,3,-2,0,i
